Test system: FGFR3
Conditions: concentration: 1 μM, replicates: in singlicate; n = 1
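Note: KINOMEscan kinase panel screen.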

SMILES	%Inh [%]
Nc1ncc(-c2cccnc2)c2scc(-c3ccc4c(c3)CCN4C(=O)Cc3ccccc3)c12 [GSK683281]	7
c1ccc(Oc2ccc(Nc3ccnc4cc(-c5ccc(CNCCN6CCOCC6)o5)ccc34)cc2)nc1 [GW567145]	10
Cl.Cl.NCC(NCc1ccc(-c2ccnc3[nH]ccc23)s1)c1ccccc1 (stereo not shown) [GSK1321565]	19
CCn1c(-c2nonc2N)nc2c(C#CC(C)(C)O)nc(OC[C@H](N)c3ccccc3)cc21 [GSK943949]	0
O=C(Nc1cccc(-c2nn3ncccc3c2-c2ccnc(Nc3ccccc3)n2)c1)c1c(F)cccc1F [GSK198271]	3
CCS(=O)(=O)c1ccc(OC)c(Nc2nccc(-c3c(-c4cccc(NC(=O)c5c(F)cccc5F)c4)nn4ncccc34)n2)c1 [GSK326180]	16
C[C@@H](Oc1cc(-n2cnc3cc(-c4ccnc(NCCS(C)(=O)=O)c4)ccc32)sc1C(N)=O)c1ccccc1Cl [GSK907232]	81
Oc1cc(Nc2ccnc3cc(I)ccc23)ccc1F [GW552771]	13
Nc1ncc(-c2ccc3nccc(-c4ccncc4)c3c2)cc1S(=O)(=O)N1CCOCC1 [GSK1627798]	6
Cl.Cl.NCC(C(=O)Nc1cc(Br)c(-c2ccnc3[nH]ccc23)s1)c1ccccc1 (stereo not shown) [GSK1269851]	27
COc1ccc(Nc2nccc(N3CCC(NC(=O)Nc4cccc(OC)c4)C3)n2)cc1 (stereo not shown) [GSK1379742]	5
Cc1cccc(NC(=O)Nc2ccc(Oc3ncnc4ccn(C)c34)cc2)c1	0
O=C(Nc1ccccc1F)NC1CCN(c2ccnc(Nc3ccc(F)cc3)n2)CC1 [GSK1379800]	0
COc1cccc(C2=C(Nc3ccc(Cl)c(C(=O)O)c3)C(=O)NC2=O)c1 [SB-390769]	15
O=c1[nH]cc(-c2ccc(N3CCOCC3)cc2)c2sc(-c3cn[nH]c3)cc12 [GSK2276055]	21
COc1ccc(Nc2nccc(NCCNC(=O)c3cc4ccccc4s3)n2)cc1 [GSK1379896]	5
O=C(Nc1cccc(-c2nn3ccccc3c2-c2ccnc(Nc3cccc(C(F)(F)F)c3)n2)c1)c1c(F)cccc1F [GSK292658]	9
COc1cccc(-c2ccc3c(NC(=O)C4CC4)n[nH]c3n2)c1 [SB-710903]	0
Cc1cccc(Nc2nc(N[C@H]3CCNC3)ncc2C(N)=O)c1.Cl [GSK2197149]	3

SMILES	%Inh [%]
Fc1ccc(-c2ncn(C3CCNCC3)c2-c2ccnc(Oc3ccc(-c4ccccc4)cc3)n2)cc1 [SB-245391]	0
O=C(NC1CCN(c2ccnc(Nc3ccc(F)cc3)n2)C1)c1cc2ccccc2s1 (stereo not shown) [GSK1379716]	16
COc1cccc(C(=O)Nc2cccc(Oc3ccc4nc(NC(=O)C5CC5)cn4n3)c2)c1	41
Cl.NC(=O)c1cccc(Nc2nccc(Nc3ccc(Oc4c(Cl)cccc4Cl)c(Cl)c3)n2)c1 [GW659009]	0
O=C(Nc1n[nH]c2cc(-c3ccoc3)ccc12)C1CC1 [SB-738481]	7
Cl.c1ccc(-c2ccc3c(Nc4ccc5[nH]ccc5c4)ccnc3c2)nc1 [GW440138]	58
COc1ccc(-c2coc3ccc(-c4nnc(SCc5ccc(OC)c(C(F)(F)F)c5)o4)cc23)cc1	17
COc1cc2c(cc1OCCN1CCNCC1)ncc1c3ccc(C#N)cc3[nH]c21	21
CN(c1ccc(NC(=O)Nc2cc(C(F)(F)F)ccc2F)cc1)c1ccnc(Nc2ccc(S(N)(=O)=O)cc2)n1 [GW809893]	22
Cn1cc(-c2ccc3c(c2)CCN3C(=O)Cc2cccc(F)c2)c2c(N)ncnc21 [GSK2603358]	0
CN(C)Cc1ccc(-c2ccc3c(Nc4ccc(Oc5ccccn5)cc4)ccnc3c2)o1 [GW567148]	5
c1ccc(-c2n[nH]cc2Nc2ccnc3ccccc23)nc1 [GW694077]	0
COc1ccc(CNC(=O)NC2CCN(c3ccnc(Nc4ccc(F)cc4)n3)CC2)cc1 [GSK1379788]	8
COc1cc(Nc2nccc(-c3c(-c4cccc(NC(=O)c5c(F)cccc5F)c4)nn4ncccc34)n2)cc(OC)c1OC [GSK327238]	31
CCCCc1nn2ncccc2c1-c1ccnc(Nc2ccc(N3CCN(C)CC3)cc2)n1 [GW684941]	89
CC(C)c1nc(-c2cccc(NS(=O)(=O)c3c(F)cccc3F)c2F)c(-c2ccnc(Nc3ccc(N4CCOCC4)nc3)n2)s1 [GSK2008607]	67
NCCCC(NC(=O)c1cc(Br)c(-c2ccnc3[nH]ccc23)s1)c1ccccc1.O=C(O)C(F)(F)F.O=C(O)C(F)(F)F (stereo not shown) [GSK1287544]	30
CN(C)S(=O)(=O)c1cc(-c2ccc3nccc(-c4cccc(S(N)(=O)=O)c4)c3c2)cnc1N [GSK1669921]	26
